The record followed here is the supplement of paper PMC10849652.

Of roughly 8,800 targets only a part is listed; those with a hit were picked by preference. About 0.5% of all pairs of compound and target were hits.

UniProt P08473, sequence (P08473 whole entry, looked up): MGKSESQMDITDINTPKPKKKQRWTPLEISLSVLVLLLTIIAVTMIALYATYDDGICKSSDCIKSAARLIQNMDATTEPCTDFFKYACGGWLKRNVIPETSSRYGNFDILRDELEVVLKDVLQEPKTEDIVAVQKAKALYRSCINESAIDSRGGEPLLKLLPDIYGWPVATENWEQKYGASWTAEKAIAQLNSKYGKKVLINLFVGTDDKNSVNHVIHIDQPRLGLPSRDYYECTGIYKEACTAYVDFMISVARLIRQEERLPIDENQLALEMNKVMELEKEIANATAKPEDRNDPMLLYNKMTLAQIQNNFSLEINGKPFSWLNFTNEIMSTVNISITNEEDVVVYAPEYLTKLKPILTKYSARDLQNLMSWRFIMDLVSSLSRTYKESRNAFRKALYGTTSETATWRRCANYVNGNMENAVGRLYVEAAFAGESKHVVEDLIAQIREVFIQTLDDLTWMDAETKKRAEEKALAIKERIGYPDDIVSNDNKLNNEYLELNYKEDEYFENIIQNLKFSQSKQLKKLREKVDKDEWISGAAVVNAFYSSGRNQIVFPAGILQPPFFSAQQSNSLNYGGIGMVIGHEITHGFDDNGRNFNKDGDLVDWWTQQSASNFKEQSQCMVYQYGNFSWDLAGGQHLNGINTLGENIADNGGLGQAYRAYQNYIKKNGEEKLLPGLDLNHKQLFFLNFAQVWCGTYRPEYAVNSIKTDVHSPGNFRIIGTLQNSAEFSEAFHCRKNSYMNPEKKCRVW
UniProt P01116, sequence (P01116 whole entry, looked up): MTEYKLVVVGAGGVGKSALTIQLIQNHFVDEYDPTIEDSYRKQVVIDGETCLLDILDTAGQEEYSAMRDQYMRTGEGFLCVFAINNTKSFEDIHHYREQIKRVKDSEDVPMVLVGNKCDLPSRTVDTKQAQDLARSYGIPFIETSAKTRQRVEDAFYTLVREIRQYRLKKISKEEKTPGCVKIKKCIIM
UniProt Q7Z7M0, sequence (Q7Z7M0 whole entry, looked up): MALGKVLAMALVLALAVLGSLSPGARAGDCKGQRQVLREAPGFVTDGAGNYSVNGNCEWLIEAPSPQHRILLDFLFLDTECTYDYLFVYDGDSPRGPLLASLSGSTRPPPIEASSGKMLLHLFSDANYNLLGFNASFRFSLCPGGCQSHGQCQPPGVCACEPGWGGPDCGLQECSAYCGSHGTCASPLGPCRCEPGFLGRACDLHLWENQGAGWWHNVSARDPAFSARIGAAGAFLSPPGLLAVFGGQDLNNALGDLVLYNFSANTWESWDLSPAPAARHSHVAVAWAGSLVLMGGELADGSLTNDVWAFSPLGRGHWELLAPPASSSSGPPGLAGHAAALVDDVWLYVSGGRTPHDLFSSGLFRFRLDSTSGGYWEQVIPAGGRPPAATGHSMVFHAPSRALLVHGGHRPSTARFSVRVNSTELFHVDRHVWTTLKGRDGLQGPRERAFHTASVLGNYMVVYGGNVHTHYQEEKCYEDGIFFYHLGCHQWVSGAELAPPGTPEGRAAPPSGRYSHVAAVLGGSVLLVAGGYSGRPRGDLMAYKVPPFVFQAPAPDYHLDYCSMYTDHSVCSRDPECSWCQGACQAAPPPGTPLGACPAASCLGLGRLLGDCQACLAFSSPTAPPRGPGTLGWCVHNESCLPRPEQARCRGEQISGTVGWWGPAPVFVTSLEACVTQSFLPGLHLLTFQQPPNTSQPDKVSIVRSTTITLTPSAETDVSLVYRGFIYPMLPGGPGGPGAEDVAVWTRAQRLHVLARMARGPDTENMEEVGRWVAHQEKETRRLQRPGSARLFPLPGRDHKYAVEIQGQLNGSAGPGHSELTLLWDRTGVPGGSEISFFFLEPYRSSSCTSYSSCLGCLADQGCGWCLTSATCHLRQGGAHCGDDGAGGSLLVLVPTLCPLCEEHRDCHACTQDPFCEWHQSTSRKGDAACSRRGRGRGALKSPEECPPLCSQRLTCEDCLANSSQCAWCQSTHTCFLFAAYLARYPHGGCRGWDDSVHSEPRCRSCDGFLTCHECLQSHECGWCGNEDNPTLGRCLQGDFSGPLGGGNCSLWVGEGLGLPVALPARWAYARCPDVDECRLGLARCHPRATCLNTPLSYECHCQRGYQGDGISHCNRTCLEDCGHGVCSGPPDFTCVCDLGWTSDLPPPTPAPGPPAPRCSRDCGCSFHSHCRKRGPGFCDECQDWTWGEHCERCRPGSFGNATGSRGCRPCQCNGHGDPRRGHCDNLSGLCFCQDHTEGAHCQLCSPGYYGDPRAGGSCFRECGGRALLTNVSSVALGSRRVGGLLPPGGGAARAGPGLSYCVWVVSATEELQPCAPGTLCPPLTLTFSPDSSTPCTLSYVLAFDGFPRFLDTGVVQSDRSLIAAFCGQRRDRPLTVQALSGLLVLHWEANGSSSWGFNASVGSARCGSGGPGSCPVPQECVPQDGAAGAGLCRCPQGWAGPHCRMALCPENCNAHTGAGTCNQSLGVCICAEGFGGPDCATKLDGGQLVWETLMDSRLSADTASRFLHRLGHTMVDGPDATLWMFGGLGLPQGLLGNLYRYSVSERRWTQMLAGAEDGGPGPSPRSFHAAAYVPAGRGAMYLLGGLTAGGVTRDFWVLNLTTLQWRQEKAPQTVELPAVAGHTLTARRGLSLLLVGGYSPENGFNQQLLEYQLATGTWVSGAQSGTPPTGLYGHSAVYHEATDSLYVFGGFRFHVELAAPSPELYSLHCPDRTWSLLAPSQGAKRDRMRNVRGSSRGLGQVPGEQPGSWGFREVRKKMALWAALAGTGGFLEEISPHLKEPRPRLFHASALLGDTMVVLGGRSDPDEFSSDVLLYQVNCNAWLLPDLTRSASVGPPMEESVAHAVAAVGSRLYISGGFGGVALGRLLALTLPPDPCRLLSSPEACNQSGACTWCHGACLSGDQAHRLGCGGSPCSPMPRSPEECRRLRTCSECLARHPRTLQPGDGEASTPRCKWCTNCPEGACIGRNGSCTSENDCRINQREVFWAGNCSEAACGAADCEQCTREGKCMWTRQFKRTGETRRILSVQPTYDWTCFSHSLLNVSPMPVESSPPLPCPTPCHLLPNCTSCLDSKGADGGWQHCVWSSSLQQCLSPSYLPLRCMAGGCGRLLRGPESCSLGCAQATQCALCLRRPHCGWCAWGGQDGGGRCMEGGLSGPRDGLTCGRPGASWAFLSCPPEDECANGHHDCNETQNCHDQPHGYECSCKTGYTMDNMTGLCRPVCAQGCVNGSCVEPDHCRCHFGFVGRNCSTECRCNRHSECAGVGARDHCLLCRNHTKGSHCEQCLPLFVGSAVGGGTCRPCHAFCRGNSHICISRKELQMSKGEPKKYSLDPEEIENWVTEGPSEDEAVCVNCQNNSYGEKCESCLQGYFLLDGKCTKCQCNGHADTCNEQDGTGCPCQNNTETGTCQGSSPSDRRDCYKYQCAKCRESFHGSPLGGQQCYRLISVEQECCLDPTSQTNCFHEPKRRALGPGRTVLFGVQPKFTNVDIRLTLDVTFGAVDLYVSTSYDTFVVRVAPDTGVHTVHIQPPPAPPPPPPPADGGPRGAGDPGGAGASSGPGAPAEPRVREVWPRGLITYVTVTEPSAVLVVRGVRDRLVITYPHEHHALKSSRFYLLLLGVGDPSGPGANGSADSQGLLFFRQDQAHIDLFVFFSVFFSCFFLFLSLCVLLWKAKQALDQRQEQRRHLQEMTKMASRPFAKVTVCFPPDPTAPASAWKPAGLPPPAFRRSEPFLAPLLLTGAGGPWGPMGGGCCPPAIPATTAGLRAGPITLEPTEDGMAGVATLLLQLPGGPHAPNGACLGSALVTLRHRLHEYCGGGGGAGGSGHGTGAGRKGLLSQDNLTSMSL
UniProt Q9Y2E5, sequence (Q9Y2E5 whole entry, looked up): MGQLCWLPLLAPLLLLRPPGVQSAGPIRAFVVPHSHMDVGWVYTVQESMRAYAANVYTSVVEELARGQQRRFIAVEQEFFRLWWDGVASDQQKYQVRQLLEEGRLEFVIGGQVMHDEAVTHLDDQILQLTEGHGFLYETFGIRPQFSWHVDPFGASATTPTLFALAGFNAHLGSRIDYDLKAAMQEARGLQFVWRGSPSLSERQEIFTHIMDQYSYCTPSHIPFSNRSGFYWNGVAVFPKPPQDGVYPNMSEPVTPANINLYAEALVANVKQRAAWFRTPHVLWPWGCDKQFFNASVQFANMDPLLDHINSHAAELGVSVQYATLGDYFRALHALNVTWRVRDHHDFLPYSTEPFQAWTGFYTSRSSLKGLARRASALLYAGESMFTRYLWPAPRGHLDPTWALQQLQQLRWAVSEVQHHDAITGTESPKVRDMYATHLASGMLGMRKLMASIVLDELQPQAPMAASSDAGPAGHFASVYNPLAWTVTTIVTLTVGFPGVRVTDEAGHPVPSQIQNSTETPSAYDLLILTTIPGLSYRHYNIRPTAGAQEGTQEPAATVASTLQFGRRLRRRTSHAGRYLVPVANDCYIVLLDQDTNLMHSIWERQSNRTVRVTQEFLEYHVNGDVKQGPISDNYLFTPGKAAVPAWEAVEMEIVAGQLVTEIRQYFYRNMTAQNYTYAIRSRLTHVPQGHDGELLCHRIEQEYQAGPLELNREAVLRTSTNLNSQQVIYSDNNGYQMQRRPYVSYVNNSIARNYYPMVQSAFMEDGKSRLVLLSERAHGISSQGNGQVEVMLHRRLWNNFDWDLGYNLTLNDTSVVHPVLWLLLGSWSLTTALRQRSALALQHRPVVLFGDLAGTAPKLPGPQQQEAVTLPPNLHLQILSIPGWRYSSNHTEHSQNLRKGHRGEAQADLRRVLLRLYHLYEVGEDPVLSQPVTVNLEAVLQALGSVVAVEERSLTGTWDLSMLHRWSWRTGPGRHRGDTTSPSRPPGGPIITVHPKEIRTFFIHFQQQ
UniProt Q16553, sequence (Q16553 whole entry, looked up): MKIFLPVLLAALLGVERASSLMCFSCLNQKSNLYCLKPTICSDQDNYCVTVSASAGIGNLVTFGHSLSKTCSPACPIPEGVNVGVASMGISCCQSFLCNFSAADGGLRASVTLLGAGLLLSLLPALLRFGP
UniProt O15243, sequence (O15243 whole entry, looked up): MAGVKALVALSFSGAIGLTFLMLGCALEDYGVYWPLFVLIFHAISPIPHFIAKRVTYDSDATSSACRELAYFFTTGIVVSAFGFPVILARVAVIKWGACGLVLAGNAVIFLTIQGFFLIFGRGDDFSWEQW

Compound in one test: C1=CC=C(C=C1)[C@H](COC2=CC3=C(C=C2)NC(=O)N3)NC(=O)C4=CC=CN(C4=O)CC5=CC(=C(C=C5)F)F
Put plainly: log2 fold change, soluble protein after heating vs DMSO (PISA); higher = thermal stabilisation; K562 lysate, 10 uM; active = over 0.2 and 3.5 SD of the protein, either way, in both replicates (recomputed). The procedure, abridged:
(§1)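 To prepare the extract, K562 pellets were dounce-homogenised in PBS pH 7.4 with 1 mM MgCl2, giving crude material at 1 mg/mL protein. This was treated with 10 μM compound for 30 min, then heated in aliquots for 3 min over 48°C-58°C before pooling and addition of NP-40 to 0.5% at 4°C. Centrifugation at 21,000xg for 90 min left soluble protein in the supernatant, which TMTpro 16plex LC-MS/MS quantified with equalised channel sums. Results are log-two fold changes in thermal stability compared with solvent controls, from duplicates.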
As for LY6E (UniProt Q16553), the log2 fold change was -0.031 (inactive).
Turning to MME (UniProt P08473), the log2 fold change was -0.152 (inactive).
In the case of MRPL30 isoform 2 (UniProt Q8TCC3), the log2 fold change is 0.086 (inactive).
With KIF26A (UniProt Q9ULI4), the log2 fold change was 0.044 (inactive).
As for MDM2 isoform 11 (UniProt Q00987), the log2 fold change is 0.109 (inactive).
Still for that read-out and setting: as for KIF21A (UniProt H0YI78), the figure is 0.128 (inactive).
Same read-out and setting: as for MAP4K4 isoform 6 (UniProt O95819), the figure is 0.076 (inactive); as for MEGF8 (UniProt Q7Z7M0), 0.023 (inactive).
In the case of MCUB (UniProt Q9NWR8), the log2 fold change was 0.097 (inactive).
Consider METTL21A (UniProt Q8WXB1), for which the log2 fold change was 0.048 (inactive).
Still for that read-out and setting: as for MAP2K3 isoform 3 (UniProt P46734), the figure is 0.035 (inactive); as for LAS1L (UniProt Q9Y4W2), -0.002 (inactive); as for MAN2B2 (UniProt Q9Y2E5), 0.087 (inactive).
Turning to MRPL27 (UniProt Q9P0M9), the log2 fold change is 0.002 (inactive).
With MED25 isoform 3 (UniProt Q71SY5), the log2 fold change was -0.069 (inactive).
Turning to LEPROT (UniProt O15243), the log2 fold change was 0.049 (inactive).

Compound in the next test: CC1=C(SC2=C1C(=N[C@H](C3=NN=C(N32)C)CC(=O)N)C4=CC=C(C=C4)Cl)C
The test is described as above. The procedure, abridged: as §1
For the target LY6E (UniProt Q16553), the log2 fold change is -0.046 (inactive).
Same read-out and setting: as for MME (UniProt P08473), the figure is 0.041 (inactive); as for MRPL30 isoform 2 (UniProt Q8TCC3), -0.056 (inactive).
In the case of KIF26A (UniProt Q9ULI4), the log2 fold change was -0.011 (inactive).
Same read-out and setting: as for MDM2 isoform 11 (UniProt Q00987), the figure is -0.092 (inactive); as for KIF21A (UniProt H0YI78), 0.02 (inactive); as for MAP4K4 isoform 6 (UniProt O95819), 0.063 (inactive).
With MEGF8 (UniProt Q7Z7M0), the log2 fold change is -0.022 (inactive).
The same measure, in the same setting: as for MCUB (UniProt Q9NWR8), the figure is -0.171 (inactive).
On the same count and under the same terms, as for METTL21A (UniProt Q8WXB1), the figure is -0.069 (inactive); as for MAP2K3 isoform 3 (UniProt P46734), -0.021 (inactive); as for LAS1L (UniProt Q9Y4W2), 0 (inactive).
For MAN2B2 (UniProt Q9Y2E5), the log2 fold change is 0.086 (inactive).
The same measure, in the same setting: as for MRPL27 (UniProt Q9P0M9), the figure is -0.046 (inactive); as for MED25 isoform 3 (UniProt Q71SY5), 0.026 (inactive).
For the target LEPROT (UniProt O15243), the log2 fold change was -0.009 (inactive).

Compound in the next test: CC1=C2C(=CC=C1)N=C(N(C2=O)C3=CC=CC=C3C)CN4C=NC5=C(N=CN=C54)N
The test is described as above. An outline of the steps: as §1
Take LRRC9 (UniProt Q6ZRR7): the log2 fold change is 0.008 (inactive).
As to LY6E (UniProt Q16553), the log2 fold change is -0.075 (inactive).
Still for that read-out and setting: as for KRAS (UniProt P01116), the figure is 0.088 (inactive); as for KIF26A (UniProt Q9ULI4), 0.053 (inactive); as for MDM2 isoform 11 (UniProt Q00987), -0.007 (inactive).
On the same count and under the same terms, as for LRPPRC (UniProt H7C3W8), the figure is 0.219 (inactive).
On to MPDZ (UniProt O75970), for which the log2 fold change was -0.024 (inactive).
Same read-out and setting: as for LRP1 (UniProt Q07954), the figure is 0.125 (inactive); as for MDM1 (UniProt Q8TC05), 0.018 (inactive).
On to LSM11 (UniProt P83369), for which the log2 fold change was 0.285 (inactive).
Regarding MAP2K3 isoform 3 (UniProt P46734), the log2 fold change is -0.024 (inactive).
Regarding LAS1L (UniProt Q9Y4W2), the log2 fold change is -0.023 (inactive).
Regarding MEX3A (UniProt A1L020), the log2 fold change is 0.15 (inactive).
On the same count and under the same terms, as for LRRIQ1 (UniProt Q96JM4), the figure is -0.002 (inactive); as for LGALS3BP (UniProt Q08380), 0.159 (inactive).
On the same count and under the same terms, as for MAP3K6 (UniProt O95382), the figure is 0.012 (inactive).
Still for that read-out and setting: as for LRIF1 (UniProt Q5T3J3), the figure is -0.072 (inactive).
On to KIF3C (UniProt O14782), for which the log2 fold change was 0.683 (inactive).

Compound in a further test: Cc1sc2c(c1C)C(c1ccc(Cl)cc1)=N[C@@H](CC(=O)OC(C)(C)C)c1nnc(C)n1-2
The test is described as above. An outline of the steps: as §1
With MME (UniProt P08473), the log2 fold change is 0.232 (inactive).
The same measure, in the same setting: as for MRPL30 isoform 2 (UniProt Q8TCC3), the figure is -0.102 (inactive); as for MAPKAP1 (UniProt Q9BPZ7), -0.048 (inactive).
Same read-out and setting: as for KRAS (UniProt P01116), the figure is 0.016 (inactive); as for KIF26A (UniProt Q9ULI4), 0.09 (inactive).
On to KIF21A (UniProt H0YI78), for which the log2 fold change was 0.106 (inactive).
The same measure, in the same setting: as for KIF18B (UniProt Q86Y91), the figure is -0.083 (inactive); as for MAP4K4 isoform 6 (UniProt O95819), -0.163 (inactive); as for MPDZ (UniProt O75970), -0.159 (inactive).
Still for that read-out and setting: as for MED28 (UniProt Q9H204), the figure is -0.032 (inactive).
In the case of MEGF8 (UniProt Q7Z7M0), the log2 fold change was 0.116 (inactive).
On the same count and under the same terms, as for MRC2 (UniProt Q9UBG0), the figure is 0.209 (inactive).
The same measure, in the same setting: as for KRAS isoform 2 (UniProt P01116), the figure is -0.006 (inactive).
The same measure, in the same setting: as for MCUB (UniProt Q9NWR8), the figure is 0.044 (inactive); as for METTL21A (UniProt Q8WXB1), -0.068 (inactive).
As to MDM1 (UniProt Q8TC05), the log2 fold change is -0.116 (inactive).
In the case of LSM11 (UniProt P83369), the log2 fold change is -0.045 (inactive).
Still for that read-out and setting: as for LYN isoform 2 (UniProt P07948), the figure is 0.043 (inactive); as for MAP2K3 isoform 3 (UniProt P46734), 0.043 (inactive); as for LAS1L (UniProt Q9Y4W2), 0.02 (inactive).
The same measure, in the same setting: as for MAN2B2 (UniProt Q9Y2E5), the figure is -0.007 (inactive).
In the case of MEX3A (UniProt A1L020), the log2 fold change is -0.073 (inactive).
Same read-out and setting: as for MRPL27 (UniProt Q9P0M9), the figure is -0.048 (inactive).
On the same count and under the same terms, as for MED25 isoform 3 (UniProt Q71SY5), the figure is 0.01 (inactive); as for LGALS3BP (UniProt Q08380), -0.152 (inactive); as for LRIF1 (UniProt Q5T3J3), 0.048 (inactive).
Still for that read-out and setting: as for KIF3C (UniProt O14782), the figure is -0.059 (inactive); as for KMT2B (UniProt Q9UMN6), -0.012 (inactive).
